# Laboratory results: article PMC5540273 (PLoS ONE, 2017)
# Key:
# [1] = system: T1, CDC2L5
# T1 construct: gene CDK13
# [2] = system: CSNK1G1
# [3] = system: CDK2
# [4] = system: CDKL2
# [5] = system: CLK3
# [6] = system: T2, CDC2L1
# T2 construct: gene CDK11B
# [7] = system: CDK9
# [8] = system: CSK
# [9] = system: CAMK1G
# [10] = system: CDK8
# [11] = system: CAMK2D
# [12] = system: CSNK1E
# [13] = system: CIT
# [14] = system: CSF1R
# [15] = system: CAMKK1
# [16] = system: CSNK1A1L
# [17] = system: CAMK2A
# [18] = system: CDK4
# [19] = system: CSNK1D
# [20] = system: CLK1
# 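Note: kd values determined as follow-up on hits from a single-replicate KINOMEscan panel screen.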
structure (smiles),measurement,setting,value
CCCc1ccc(S(=O)(=O)NC2CCN(c3ccnc(Nc4ccc(F)cc4)n3)C2)cc1 (centres unmarked) [GSK1379715],Kd,[1],> 10 µM
CSc1nn2c(=O)cc(N3CCOCC3)nc2n1Cc1cccc(C(F)(F)F)c1C [GSK2363608],Kd,[2],> 10 µM
O=C(Nc1n[nH]c2nc(-c3nccs3)c(Br)cc12)C1CC1 [SB-742251],Kd,[3],0.35 µM
same,Kd,[4],0.48 µM
COc1cc2nccc(Nc3ccc(NC(=O)c4ccc(C)cc4)c(O)c3)c2cc1OC.Cl [GW440132],Kd,[5],> 10 µM
CS(=O)(=O)c1ccc(-c2nc3n(c2-c2ccncc2)CCC3)cc1 [SKF-105942],Kd,[6],> 10 µM
same,Kd,[7],> 10 µM
same,Kd,[8],> 10 µM
O=C(Nc1n[nH]c2cc(-c3cccc(F)c3F)ccc12)C1CC1 [SB-733894],Kd,[9],> 10 µM
same,Kd,[10],> 10 µM
same,Kd,[4],0.3 µM
Cc1cccc(-c2nc(C)cc(Nc3ccncc3)n2)n1 [GSK257997],Kd,[9],> 10 µM
same,Kd,[11],> 10 µM
same,Kd,[6],> 10 µM
same,Kd,[7],> 10 µM
Cc1cc(-c2ccc3c(c2)CC[C@@H](N[C@@H](C)c2ccccc2)C3)cnc1N.Cl [GW412617],Kd,[9],> 10 µM
same,Kd,[11],> 10 µM
Cn1cncc1-c1ccc2ncnc(Nc3ccc(OCc4ccccc4)cc3)c2c1 [GW320571],Kd,[5],> 10 µM
same,Kd,[12],> 10 µM
O=C(Nc1ccccc1)Nc1cccc(Oc2ccc3nccn3n2)c1,Kd,[13],0.0011 µM
same,Kd,[14],0.027 µM
CCn1c(-c2ccccn2)nc2cnccc21 [SB-736398],Kd,[1],> 10 µM
CC(C)(C)c1ccc(C(=O)Nc2cn3cc(Cl)ccc3n2)cc1,Kd,[15],> 10 µM
CN1C(=O)C(Nc2ccc(Cl)c(C(=O)O)c2)=C(c2ccc(Cl)cc2)C1=O [SB-404290],Kd,[9],> 10 µM
Cc1ccc(NC(=O)Nc2cccc(Cl)c2)cc1-c1ccc(C(=O)Nc2ccncc2)cc1 [GSK1398468],Kd,[13],0.15 µM
CC(=O)Nc1nc2cnc(Nc3cc(NC(=O)c4cccc(CCC#N)c4)ccc3C)nc2s1,Kd,[14],> 10 µM
CCn1c(-c2cccnc2O)nc2cnccc21 [SB-736715],Kd,[16],> 10 µM
Cc1c(Cn2ccn3c(=O)cc(N4CCOCC4)nc23)cccc1C(F)(F)F [GSK2289044],Kd,[17],> 10 µM
Cc1cccc(-c2nc(Nc3ccncc3)c3ccccc3n2)n1 [GW855857],Kd,[13],0.44 µM
O=C(Nc1n[nH]c2nc(-c3nccs3)c(Br)cc12)C1CCCC1 [SB-742609],Kd,[6],> 10 µM
same,Kd,[3],0.28 µM
same,Kd,[18],4.2 µM
same,Kd,[7],2.5 µM
same,Kd,[4],0.5 µM
COc1ccc(Nc2nccc(NCCNC(=O)Nc3ccccc3F)n2)cc1 [GSK1379901],Kd,[5],> 10 µM
same,Kd,[12],> 10 µM
CN(C)CCN(C)C(=O)c1cc(-c2ccncc2)c(-c2ccc(Cl)c(O)c2)o1.Cl.Cl [SB-710397],Kd,[19],0.22 µM
same,Kd,[12],0.41 µM
CC(C)(C)c1ccc(C(=O)Nc2cn3cc(-c4cccnc4)ccc3n2)cc1,Kd,[20],0.28 µM
same,Kd,[12],0.11 µM
Cn1ccc2ncnc(Oc3ccc(NC(=O)Nc4ccccc4)cc3)c21,Kd,[14],0.082 µM
